# From PubChem BioAssay (Tox21)
# Active and inactive are the calls of the source. Calls come from the whole dose curve; as a rule, active = well fitted curve in the direction sought with a large enough effect in the repeat runs; inconclusive = weak or mixed curves; inactive = flat fitted curve, though single readings scatter.
# Assay: qHTS assay to test for compound auto fluorescence at 460 nm (blue) in HEK293 cell free culture (AID 720681)
# Details: cell-free medium, autofluorescence 405/460 nm (blue); series mostly up to 91.3 µM; fluorescence, % of fluorescent control: at the top concentration
# From the text: U.S. Tox21 Program National Center for Advancing Translational Sciences [NCATS] NIH Chemical Genomics Center [NCGC] U.S. Environmental Protection Agency [EPA] National Institutes of Environmental Health Sciences [NIEHS] National Toxicology Program [NTP] U.S. Food and Drug Administration [FDA] Tox21 Assay Overview: Compound auto fluorescence often interferes with screening of the compound library against various biological targets and signaling pathways. Some of these compounds may have fluorophoric properties. Such properties may interfere with the assay outputs resulting in false positives and/or negatives. To decrease such complications and ensure the compound activities are relevant in terms of biological response, the Tox21 10K compound library was screened for auto fluorescence. From the fluorophores used as reporter signals in our screening assays, the auto fluorescence equivalencies of compounds against three fluorophores have been evaluated: Triamterene, Fluorescein and Rose Bengal sodium for blue, green and red fluorescence, respectively. The fluorescence intensities were measured using Excitation/Emission wavelengths at 405/460nm, 485/535nm and 540/590nm for blue, green and red labels, respectively. This assay includes the blue fluorescence data.
# Tox21 Assay Protocol Summary: 5 uL of culture medium (DMEM containing 10% FBS) per well was dispensed into black wall/clear bottom 1536-well plates using a Multidrop Combi Dispenser (ThermoFisher Scientific, Waltham, MA). After 23 nL compound or DMSO vehicle was transferred into assay plate by a pintool work station (Kalypsys, San Diego, CA), fluorescence intensities in the assay plates were measured by an Envision (PerkinElmer, Shelton, CT) plate reader using three labels for measuring blue, green and red fluorescence at […] 460, 535 and 590nm respectively.
# % is set by controls: 0 for no effect and ±100 for the full control effect.
SMILES,"fluorescence, % of fluorescent control",outcome
Oc1cccc(Cl)c1,0.025% (inactive),–
C=CCSSCC=C,0.0319% (inactive),–
C=CCOCC1CO1 (stereo not given),-0.0601% (inactive),–
CC(Oc1cccc(Cl)c1)C(=O)O (stereo not given),-0.126% (inactive),–
CN(C)c1ccc(N=O)cc1,–,inactive
O=C(O)c1cc(I)cc(I)c1I,0.145% [at 95.7 µM] (inactive),–
O=CC=O,–,inactive
SCc1ccccc1,-0.0146% [at 95.7 µM] (inactive),–
CCCC(C)(COC(N)=O)COC(=O)NC(C)C (stereo not given),–,inactive
CCC1(C2=NCCN2)Cc2ccccc2O1 (stereo not given),0.197% [at 46 µM] (inactive),–
O=[N+]([O-])/C=C/c1ccccc1,–,inactive
COc1cc(C[C@@H](C)N)c(OC)cc1Br,-0.0309% [at 95.7 µM] (inactive),–
CCOP(=O)(O)C(N)=O,0.0028% (inactive),–
C[C@]12CC[C@H]3[C@@H](CCC4=CC(=O)CC[C@@H]43)[C@@H]1CC[C@@H]2OC(=O)CCc1ccccc1,-0.173% [at 46 µM] (inactive),–
C=CCOC(=O)C(C)(C)OC(=O)c1cc(-n2c(=O)cc(C(F)(F)F)n(C)c2=O)ccc1Cl,0.114% (inactive),–
C[Si](Cn1cncn1)(c1ccc(F)cc1)c1ccc(F)cc1,–,inactive
O=C(O)C(F)(F)C(F)(F)C(F)(F)C(F)(F)C(F)(F)C(F)(F)C(F)(F)C(F)(F)F,0.175% (inactive),–
Clc1ccc(Cl)c(Cl)c1,–,inactive
N#CC(C#N)=C(C#N)C#N,-0.012% [at 95.7 µM] (inactive),–
C[C@H]1[C@@H]2Cc3ccc(O)cc3[C@@]1(C)CCN2C,-0.115% [at 203 µM] (inactive),–

SMILES,"fluorescence, % of fluorescent control",outcome
NP(N)(=O)NC(=O)c1ccc(F)cc1,0.0199% [at 46 µM] (inactive),–
COCc1cnc(C2=NC(C)(C(C)C)C(=O)N2)c(C(=O)O)c1 (stereo not given),-0.0139% (inactive),–
C=CC(=O)OCC,0.0296% [at 95.7 µM] (inactive),–
FC(Cl)(Cl)C(F)(Cl)Cl,0.093% [at 95.7 µM] (inactive),–
CC(C)[C@@H](C(=O)O[C@@H](C#N)c1cccc(Oc2ccccc2)c1)c1ccc(Cl)cc1,–,inactive
N#CC(C#N)=Cc1ccc(O)c(O)c1,0.445% [at 46 µM] (inactive),–
O=C(Cl)OCCOCCOC(=O)Cl,-0.0735% (inactive),–
CCCN(CCC)c1c([N+](=O)[O-])cc(C(C)C)cc1[N+](=O)[O-],–,inactive
COc1ccc(C(=O)c2c(C)n(CCN3CCOCC3)c3ccccc23)cc1,-0.0105% [at 46 µM] (inactive),–
CCCC[N+]1(C)[C@@H]2CC(OC(=O)[C@H](CO)c3ccccc3)C[C@H]1[C@@H]1O[C@@H]12 (stereo not given in full),-0.0183% [at 46 µM] (inactive),–
Cc1nc2ccccc2c(=O)n1-c1ccccc1Cl,-0.0846% (inactive),–
C=CCc1ccc(OC(=O)Cc2ccccc2)c(OC)c1,0.0435% (inactive),–
NC(=S)c1c(Cl)cccc1Cl,-0.0436% (inactive),–
CC(C)(C)c1ccc(CCOc2ncnc3ccccc23)cc1,-0.0686% (inactive),–
CN1CC[C@]23c4c5ccc(O)c4O[C@H]2[C@@H](O)C=C[C@H]3[C@H]1C5,-0.0439% (inactive),–
CCCCC(CC)CO[N+](=O)[O-] (stereo not given),0.0716% (inactive),–
COc1ccccc1N1CCNCC1,0.253% [at 46 µM] (inactive),–
CCCBr,-0.195% (inactive),–
O=C([O-])c1ccccn1.O=C([O-])c1ccccn1.O=C([O-])c1ccccn1.[Cr+3],0.0201% (inactive),–
CCSCc1ccccc1OC(=O)NC,-0.0282% (inactive),–
